Screening data as filed in PubChem.
Cycloheximide cs = Cycloheximide Counterscreen for Small Molecule Inhibitors of Shiga Toxin. AID 2314, 2010. max response, %. 12% of 300,000 active. cell reporter, cycloheximide protein synthesis inhibition counterscreen; in the data active means max response mostly above about 13%, no sharp cut-off; inactive means mostly below about 14%; further: read at 38.3 µM for the half of the compounds with a filed dose
Shiga toxin inh = A qHTS for Small Molecule Inhibitors of Shiga Toxin; AID 2315, 2010; 9.2% of 290,000 active; inhibition, % at 38.7 µM; Vero cells, Shiga toxin protein synthesis inhibition reporter; in the data active means inhibition mostly above about 28%, no sharp cut-off; inactive means mostly below about 43%
SARS PLP yeast = qHTS of Yeast-based Assay for SARS-CoV PLP; S. cerevisiae expressing SARS-CoV PLpro, growth rescue; Potency, µM (series often up to 32.9 µM), usual class: activators; 0.19% of 330,000 active; calls by dose curve; further: nearly all actives have a fitted effect of over 55% in size
Pf growth 48h = Primary qHTS for delayed death inhibitors of the malarial parasite plastid, 48 hour incubation; P. falciparum luciferase growth in erythrocytes, 48 h; Potency, µM (highest dose often 28.7 µM), most hits filed as inhibitors; 5.9% of 310,000 active
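Parasite viability was followed by luminescence of a genomically integrated firefly luciferase. Cultures held 0.1% parasitemia at 2% hematocrit (final), incubated under 5% CO2 at 37 C.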
Pf growth 96h = Primary qHTS for delayed death inhibitors of the malarial parasite plastid, 96 hour incubation; P. falciparum luciferase reporter growth, 96 h; Potency, µM (top dose mostly 28.7 µM), hits mostly inhibitors; 6.9% of 320,000 active
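P. falciparum expressing integrated firefly luciferase grown in erythrocytes (2% hematocrit, 0.05% parasitemia final) with compounds for 96 hours at 37 C, 5% CO2. Growth inhibition read as loss of luminescence after adding luciferase detection reagent.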
NS1 inh = qHTS Assay for Inhibitors of Influenza NS1 Protein Function; AID 2326, 2010; 0.4% of 270,000 active; Potency, µM (top dose mostly 46.1 µM); calls by dose curve; further: actives are rising curves; nearly all actives have a fitted effect of over 50% in size
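Recovery from NS1-induced slow growth read by OD600 in budding yeast switched to galactose assay medium (pH 6.0, -URA) at 1:100 dilution. Compound 23 nl per well; the matching strain lacking NS1 serves as control.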
Each line names hits and unclear results; the compound was inactive in the other large screens. This is a sample that favours compounds with a hit; in the whole collection about 21% have one here. Unless noted, the call rests on the fitted dose curve; in most records, active means well fitted inhibition curve with a large enough effect; inconclusive means small, poorly fitted or top-dose-only effect, or another doubt; inactive means no such curve, though single readings can be large or run the other way.

Cc1ccc2c(c1)-n1c(nc3ccc(C)cc3c1=O)C(Cc1ccc(O)cc1)NC2=O (stereo unspecified)	none (no result: Cycloheximide cs, Shiga toxin inh, Pf growth 48h, Pf growth 96h, NS1 inh)
O=S(=O)(c1ccc(OCC(O)CN2CCN(c3ccc(F)cc3)CC2)cc1)N1CCOCC1 (stereo unspecified)	Pf growth 96h 9.3µM
O=C(Cc1c(F)cccc1Cl)NC1=NCCS1	Cycloheximide cs 20.2 (no result: NS1 inh)
COC(CNC(=O)CSCc1nc(-c2ccc(SC)cc2)oc1C)OC	none (no result: NS1 inh)
Cc1cc(C(=O)OCC(=O)Nc2c(F)cccc2F)c(C)n1-c1ccccc1	Cycloheximide cs 55.5, Shiga toxin inh 109.5
Cc1cccc2cc(CN(CC3CCCO3)C(c3nnnn3Cc3ccco3)C(C)C)c(=O)[nH]c12 (stereo unspecified)	Pf growth 48h inconclusive, Pf growth 96h inconclusive
Cc1ccc(-c2nnc(SCC(=O)CC(=O)Nc3ccccc3)n2C)cc1	SARS PLP yeast inconclusive, Pf growth 48h inconclusive, Pf growth 96h inconclusive, NS1 inh inconclusive
C=C(C)CNC(=S)NNC(=O)CCn1c2ccccc2c2ccccc21	Pf growth 96h inconclusive
OCCC1CN(Cc2cnc(-c3ccc(Cl)cc3)nc2)CCN1C1CCCCC1 (stereo unspecified)	Cycloheximide cs 16.0, Shiga toxin inh 27.8, Pf growth 48h 10.4µM
Cc1nnc(SCc2cc(=O)[nH]c(/N=C(\N)Nc3ccccc3)n2)s1	Pf growth 96h inconclusive
COc1ccc(O)c(/C=N/NC(=S)Nc2cccc(S(=O)(=O)N(C)C)c2)c1	Cycloheximide cs 18, SARS PLP yeast inconclusive, Pf growth 48h 4.1µM, Pf growth 96h 4.7µM, NS1 inh inconclusive
CC(=O)C1=C(C)Nc2ncnn2C1c1ccccc1F (stereo unspecified)	none (no result: Pf growth 48h)
CCCCCn1c(CN2CCN(c3cc(Cl)ccc3C)CC2)nc2c1c(=O)[nH]c(=O)n2C	Pf growth 48h inconclusive
Cc1ccc(NCc2ccncc2)c(Br)c1	Shiga toxin inh 33
COc1ccccc1C1CC(=O)Oc2ccc(C(C)(C)C)cc21 (stereo unspecified)	none (no result: Pf growth 48h, Pf growth 96h, NS1 inh)
O=C(CN(Cc1ccccc1F)S(=O)(=O)c1ccc(Cl)cc1)NCCC1=CCCCC1	Pf growth 48h inconclusive, Pf growth 96h 11.7µM
CC1=NN(c2ccccc2)C(=O)/C1=C\C=C\c1ccccc1	Pf growth 48h inconclusive, Pf growth 96h 12µM
COc1ccc(-c2cc(=O)oc3cc(OCC(=O)Nc4ccccn4)ccc23)cc1	Cycloheximide cs 26, Shiga toxin inh 26
O=C1OCc2cc(NC(=O)C3COc4ccccc4O3)ccc21 (stereo unspecified)	NS1 inh inconclusive
CC(NS(=O)(=O)/C=C/c1ccccc1)c1ccccc1 (stereo unspecified)	none (no result: NS1 inh)
COc1ccc(Cl)cc1S(=O)(=O)NC(C)C(=O)NCCCn1ccnc1 (stereo unspecified)	Pf growth 96h 13µM (no result: Cycloheximide cs, Shiga toxin inh, NS1 inh)
CN(CC(=O)Nc1ccc(Cl)c(Cl)c1)CC(=O)Nc1ccc2c(c1)OCO2	none (no result: Cycloheximide cs, Shiga toxin inh, NS1 inh)
COc1ccc(CCNC(=O)c2ccc(CNS(=O)(=O)c3cc(C)ccc3C)cc2)cc1OC	Pf growth 96h 5.2µM (no result: Pf growth 48h)
COc1cc(NC(=O)CSc2ccc(-c3ccccn3)nn2)cc(OC)c1	Pf growth 48h inconclusive, Pf growth 96h inconclusive
Cc1ccc(N2CC(NC(=O)N3CCN(C(=O)c4ccco4)CC3)CC2=O)cc1 (stereo unspecified)	none (no result: Cycloheximide cs, Shiga toxin inh, NS1 inh)
COc1ccc(N2CCN(c3nc(Cl)nc(Nc4ccc(F)cc4)n3)CC2)cc1	none
Cc1ccc2c(c1)N(CC(=O)NC1CCCC1)C(=O)c1cccnc1O2	none
O=C(C[n+]1ccn(-c2ccccc2)c1)c1ccc([N+](=O)[O-])cc1	Pf growth 48h inconclusive
COc1ccc(NC(=O)NNC(=O)CCC(=O)Nc2ccccc2Cl)cc1	none
CC(C)(C)C(=O)/C=c1\[nH]c(=O)/c(=C\c2ccc(C#N)cc2)s1	none (no result: Pf growth 48h)
Cc1cccc(C)c1NC(=O)COC(=O)CCc1c[nH]c2ccccc12	Pf growth 48h 3.7µM, Pf growth 96h 6.57µM (no result: Cycloheximide cs, Shiga toxin inh, NS1 inh)
CSc1nsc(N/N=C/c2ccccc2)c1C#N	Cycloheximide cs 30.5, Shiga toxin inh 51.0, Pf growth 96h inconclusive (no result: NS1 inh)
CC(OC(=O)CCCNC(=O)c1ccc(Cl)cc1)C(=O)N(C)Cc1ccccc1 (stereo unspecified)	none
O=C(c1ccccc1)c1nn(-c2ccc(Cl)cc2)c(=O)cc1C(F)(F)F	Cycloheximide cs 12.9, Shiga toxin inh 32.9, Pf growth 48h inconclusive, Pf growth 96h inconclusive
CCN1C(=NCCc2cccs2)N[C@@H](CCc2ccccc2)[C@H](C(=O)NCCc2cccs2)[C@H]1C	Pf growth 48h 1.5µM
COc1ccc(Br)cc1/C=C/C(=O)Nc1ccc(C)cc1	none
O=C(O)CS(=O)CC(=O)Nc1cccc(C(F)(F)F)c1 (stereo unspecified)	none
CN(Cc1ccccc1)C(=O)C1CCN(S(=O)(=O)c2cccc3nonc23)CC1	Pf growth 96h 13µM
CC1=NOC(=O)/C1=C/c1ccc(O)c(Cl)c1	Pf growth 96h inconclusive
O=C(NCCOc1ccccc1F)c1cc(F)c(F)cc1Cl	Cycloheximide cs 36, Shiga toxin inh 86
COc1ccc(C(=O)NCc2ccccc2OC)cc1	Pf growth 48h inconclusive, Pf growth 96h 5.22µM
O=C(N/N=C\c1ccco1)Nc1cccc(Cl)c1	Cycloheximide cs 80, Shiga toxin inh 142
Cc1ccc(-c2csc(Nc3ccc(C(=O)O)cc3)[n+]2Cc2ccccc2)cc1	Pf growth 48h inconclusive, Pf growth 96h inconclusive
Cc1ccc(OCCN2CCCC2)cc1	none
O=C1NC(Nc2nccs2)(C(F)(F)F)C(=O)N1CCc1ccccc1 (stereo unspecified)	none
COc1cc(OC)c(NS(=O)(=O)c2ccc3c(c2)NC(=O)CO3)cc1Cl	Pf growth 96h 10.4µM
Cc1cccc(-n2c(C)cc(/C=N\NC(=O)c3ccco3)c2C)c1	Cycloheximide cs 35.3, Shiga toxin inh 96.5, Pf growth 48h 8.28µM
O=C(Nc1nc2ccccc2[nH]1)c1cc(F)cc(F)c1	Cycloheximide cs 67, Shiga toxin inh 67
Cc1ccc(C2C3=C(CC(C)(C)CC3=O)OC3=C2C(=O)CC(C)(C)C3)cc1	Pf growth 48h 10.4µM
CCCN1C=CC(=C/C=C(\C#N)C(=O)OCC)C=C1	Cycloheximide cs 28, Shiga toxin inh 93
COc1cccc(N/C(=N/C(=S)Nc2ccc(C)cc2C)Nc2nc(C)cc(C)n2)c1	Pf growth 48h 4.1µM, Pf growth 96h 3.3µM
O=C(CCS(=O)(=O)c1cc(Br)cc2c1N(C(=O)C1CC1)CC2)NCc1ccco1	Pf growth 48h 8.3µM
Cc1ccnc(SC2CC(=O)N(c3ccc(C(C)C)cc3)C2=O)n1 (stereo unspecified)	Pf growth 96h inconclusive
CCOC(=O)/C(C#N)=C/N=c1ccc(C)cn1C	Cycloheximide cs 51, Shiga toxin inh 68
O=C(Nc1ccccc1C(=O)N1CCCCC1)c1cccc(S(=O)(=O)N2CCOCC2)c1	none
